High-throughput results from PubChem BioAssay.
TDP1 cell CPT – DT40-hTDP1 cell growth loss with CPT; chicken DT40 Tdp1-/-;hTDP1 cells + 20 nM CPT, ATP luminescence, 48 h; Potency, µM (top dose mostly 46.2 µM), for inactives: at the highest dose activity change, negative = growth inhibition, most hits filed as inhibitors; hit rate 12% among 420,000; note: potency is the fitted concentration of half-maximal effect; nearly all actives have a fitted effect of over 55% in size
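Chicken DT40 Tdp1-/- cells complemented with human TDP1, 400 cells/well, exposed to compounds plus 20 nM camptothecin for at least 48 h at 37 C; viability read as ATP content by CellTiter-Glo luminescence.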
HT1080 IDH1KD tx – toxicity to HT-1080 IDH1 knockdown cells (counter line). hit rate 2% among 360,000. AID 686971. Potency, µM (series often up to 46.1 µM), without a hit: at the top dose activity, negative = toxicity, most hits filed as cytotoxic. HT-1080 IDH1 knockdown viability, ATP luminescence, 48 h;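 note: potency is the fitted concentration of half-maximal effect; 0% = DMSO wells and -100% = cell-free medium wells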
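Viability of IDH1-knockdown HT-1080 fibrosarcoma cells was assessed by CellTiter-Glo after 48 h at 37 °C with titrated compound; concentration-effect curves were classified by fit quality and response size.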
IL1B secr inh – inhibitors of inflammasome signaling (IL-1 beta secretion); THP-1 LPS/ATP IL-1B secretion, AlphaLISA, 16 h; stronger effect = lower value; activity change, % at 57.5 µM; hit rate 4.7% among 360,000; AID 743279; in the data active = activity change below about -50%; inconclusive = mostly about -30% to -49%
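THP-1 cells pretreated 1 hr with compounds (up to 57.5 uM final), then stimulated with LPS (250 ng/mL final) plus ATP (1.25 mM final); secreted IL-1B measured by AlphaLISA after 16 hr, decreased signal indicating inhibition.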
ELG1 repair inh – inhibitors of ELG1-dependent DNA repair in HEK293T cells; HEK293T ELG1-luciferase reporter, luminescence, 16 h; DNA damage induced by 5-fluorouridine; Potency, µM (series often up to 46.1 µM), for the others: at the highest dose activity change, negative = inhibition, hits mostly inhibitors; hit rate 2.3% among 330,000; AID 504467; note: potency is the fitted concentration of half-maximal effect; nearly all actives have a fitted effect of over 55% in size
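Luminescence from the luciferase reporter, measured 30 min after ONE-Glo reagent at room temperature, was the read-out. Beforehand, 2,000 cells per well were exposed for 16 hr at 37 °C to 5-fluorouridine together with compound or vehicle.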
DT40 TDP1 no CPT – qHTS for Inhibitors of human tyrosyl-DNA phosphodiesterase 1 (TDP1): qHTS in cells in absence of CPT. DT40 Tdp1-/- hTDP1 cells, no CPT, ATP luminescence, 48 h. hit rate 15% among 420,000. Potency, µM (highest dose often 46.2 µM), inactives show at the top dose activity change, negative = growth inhibition, hits mostly inhibitors; note: potency is the fitted concentration of half-maximal effect; nearly all actives have a fitted effect of over 55% in size
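Camptothecin absent (DMSO only). Human TDP1-complemented DT40 knockout cells, 400 cells/well, 37 °C for minimum 48 hr; ATP measured via CellTiter-Glo, 30 min dark incubation, luminescence.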
HT1080-NT tox – kills 2HG-producing HT-1080-NT fibrosarcoma cells; Potency, µM (series often up to 46.1 µM), for the others: top-dose activity, negative = less viability, actives largely listed as cytotoxic; hit rate 1.6% among 360,000; HT-1080-NT fibrosarcoma viability, CellTiter-Glo ATP luminescence, 48 h; AID 686970;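 note: NT is the 2HG producing partner of a matched IDH1 knockdown line; potency is the fitted concentration of half-maximal effect; 0% = DMSO-treated cells and -100% = media-only wells without cells; nearly all actives have a fitted effect of over 55% in size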
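750 cells/well, RPMI + 5% FBS; 2 h settle, compound pin-transfer, 48 h at 37 degrees C. CellTiter-Glo 10 min RT, luminescence. Normalized to DMSO and media-only wells.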
The depositor's hits bear a star; [ ] = remark or other dose. Compounds with a hit are over-represented: about 19% of the library has one in this group of screens. Unless noted, calls come from the whole dose curve; as a rule, active = well fitted curve in the direction sought with a large enough effect; inconclusive = small, poorly fitted or top-dose-only effect, or another doubt; inactive = no such curve, though single readings can be large; an effect the other way counts as inactive or inconclusive. Unless noted, % is set by controls: 0 for no effect and ±100 for the full control effect.

What do the screens show for `COc1ccc(NC(=O)c2ccc3c(SCC(=O)O)c4c(nc3c2)CCC4)c(OC)c1`?
TDP1 cell CPT: 0%; DT40 TDP1 no CPT: -1%

Results for O=C1CC(Sc2nnnn2C2CCCCC2)C(=O)N1c1ccccc1 (centres undefined) ?
TDP1 cell CPT: 2.9µM*; HT1080 IDH1KD tx: 5µM*; IL1B secr inh: 4; ELG1 repair inh: 3%; DT40 TDP1 no CPT: 4.1µM*; HT1080-NT tox: inconclusive

How did CCN(c1ccccc1)S(=O)(=O)c1ccc(OC)c(NC(=O)c2cc(F)c(F)c(F)c2F)c1 do in these assays?
TDP1 cell CPT: -25%; HT1080 IDH1KD tx: -2%; IL1B secr inh: -8; ELG1 repair inh: 10%; DT40 TDP1 no CPT: -17%; HT1080-NT tox: 0%

Results for Cc1nc2sc(C(=O)NCc3ccc(Cl)cc3)c(NC(=O)c3ccccc3)c2c(C)c1C ?
TDP1 cell CPT: 13µM*; DT40 TDP1 no CPT: inconclusive

How did CCCCCCCCC(=O)NC(NC(=S)N1CCOCC1)C(Cl)(Cl)Cl (centres undefined) do in these assays?
TDP1 cell CPT: inconclusive; HT1080 IDH1KD tx: 11µM*; IL1B secr inh: -7; ELG1 repair inh: inconclusive; DT40 TDP1 no CPT: 15µM*; HT1080-NT tox: inconclusive

How did CCCCCOc1ccc(C(=O)Nc2ccc(N3CCOCC3)cc2N2CCOCC2)cc1 do in these assays?
TDP1 cell CPT: 1%; HT1080 IDH1KD tx: 17%; IL1B secr inh: 3; ELG1 repair inh: 13%; DT40 TDP1 no CPT: 1%; HT1080-NT tox: 11%[9.24 µM]

Results for COc1ccc(NC(=O)N(C)C[C@@H]2OCc3cnnn3CCCC(=O)N([C@@H](C)CO)C[C@H]2C)c(OC)c1 ?
TDP1 cell CPT: -6%; HT1080 IDH1KD tx: -4%; IL1B secr inh: -14; DT40 TDP1 no CPT: -4%; HT1080-NT tox: -7%

How did Cn1c(=O)c2c(nc(CN3CCC(Cc4ccccc4)CC3)n2CCN2CCOCC2)n(C)c1=O do in these assays?
TDP1 cell CPT: inconclusive; HT1080 IDH1KD tx: 1%; IL1B secr inh: 0; ELG1 repair inh: -20%; DT40 TDP1 no CPT: -28%; HT1080-NT tox: 0%

Results for Cn1c(C(=O)N2CCN(Cc3ccccc3)CC2)cc2c(=O)n(C)c3ccccc3c21 ?
TDP1 cell CPT: 18µM*; HT1080 IDH1KD tx: -4%; IL1B secr inh: -18; ELG1 repair inh: -16%; DT40 TDP1 no CPT: inconclusive; HT1080-NT tox: -5%

What do the screens show for `Cc1nc(-c2cccc(NC(=O)c3ccco3)c2)cs1`?
TDP1 cell CPT: -17%; HT1080 IDH1KD tx: -5%; IL1B secr inh: 6; ELG1 repair inh: 19%; DT40 TDP1 no CPT: -28%; HT1080-NT tox: -20%

How did Cc1ccccc1Nc1c(-c2cccc(N(C)C)c2)nc2ccc(Br)cn12 do in these assays?
TDP1 cell CPT: 13µM*; DT40 TDP1 no CPT: 23µM*

What do the screens show for `COc1cccc(/C=C/c2ccncc2)c1OC`?
TDP1 cell CPT: inconclusive; HT1080 IDH1KD tx: 10%; IL1B secr inh: -9; ELG1 repair inh: inconclusive; DT40 TDP1 no CPT: 23µM*; HT1080-NT tox: 8%

What do the screens show for `FC(F)(F)c1cc(-c2cccc(Br)c2)nc2ncnn12`?
TDP1 cell CPT: -11%; DT40 TDP1 no CPT: -11%

Results for CN1C(CC(=O)Nc2ccc(Cl)cc2Cl)c2ccccc2CC1(C)C (centres undefined) ?
TDP1 cell CPT: 10µM*; HT1080 IDH1KD tx: inconclusive; ELG1 repair inh: inconclusive; DT40 TDP1 no CPT: 16µM*; HT1080-NT tox: -13%

How did OCCNc1nc(N2CCN(c3ccccc3)CC2)nc2ccccc12 do in these assays?
TDP1 cell CPT: 23µM*; HT1080 IDH1KD tx: -3%; IL1B secr inh: -3; ELG1 repair inh: -1%; DT40 TDP1 no CPT: inconclusive; HT1080-NT tox: -3%

Results for CCn1c(=O)c2cc(C(=O)NCCCN3CCC(C)CC3)sc2c2ccccc21 ?
TDP1 cell CPT: 23µM*; DT40 TDP1 no CPT: 18µM*

What do the screens show for `Cc1cccc(OCC(=O)Nc2nonc2-c2ccc(Br)cc2)c1C`?
TDP1 cell CPT: 18µM*; DT40 TDP1 no CPT: inconclusive

What do the screens show for `COc1ccc(Cc2n[nH]c(=S)n2Cc2ccccc2)cc1Cl`?
TDP1 cell CPT: -3%; HT1080 IDH1KD tx: -17%; IL1B secr inh: 23; ELG1 repair inh: -10%; DT40 TDP1 no CPT: -27%; HT1080-NT tox: -3%

How did COC(=O)[C@@]1(Cc2ccc(F)cc2)[C@H]2c3cc(C(=O)N(C)C)n(Cc4ccc(C)c(F)c4F)c3C[C@H]2CN1C(=O)c1ccccc1 do in these assays?
TDP1 cell CPT: inconclusive; HT1080 IDH1KD tx: inconclusive; IL1B secr inh: -75*; DT40 TDP1 no CPT: inconclusive; HT1080-NT tox: inconclusive

Results for COc1cc(NS(=O)(=O)c2ccc(NC(=O)C(C)Oc3ccc(Cl)cc3Cl)cc2)nc(OC)n1 (centres undefined) ?
TDP1 cell CPT: -13%; DT40 TDP1 no CPT: -3%

What do the screens show for `OCCNCc1ccc(OCc2ccc(Cl)cc2Cl)cc1`?
TDP1 cell CPT: 18µM*; HT1080 IDH1KD tx: 21µM*; IL1B secr inh: -98*; ELG1 repair inh: inconclusive; DT40 TDP1 no CPT: 18µM*; HT1080-NT tox: inconclusive

What do the screens show for `COC(=O)c1cn(NC(=O)/C=C/c2cccc(OC)c2OC)c(=O)c2ccccc12`?
ELG1 repair inh: -1%

Results for O=C(Nc1ccc(Cl)c(C(F)(F)F)c1)C1Cc2c(-c3ccccc3)ccnc2O1 (centres undefined) ?
TDP1 cell CPT: inconclusive; HT1080 IDH1KD tx: inconclusive; IL1B secr inh: -1; DT40 TDP1 no CPT: inconclusive; HT1080-NT tox: inconclusive

How did CC(=O)c1ccc(Cc2ccc(C(C)=O)cc2)cc1 do in these assays?
TDP1 cell CPT: 0%; HT1080 IDH1KD tx: 7%; IL1B secr inh: -4; ELG1 repair inh: 11%; DT40 TDP1 no CPT: inconclusive; HT1080-NT tox: 4%

What do the screens show for `COC(=O)[C@@]12C[C@@H](CC(=O)NCc3ccc(OC)c(OC)c3)C(=O)N(Cc3ccc4c(c3)OCO4)C1=CCC(C)(C)C2`?
TDP1 cell CPT: 15µM*; HT1080 IDH1KD tx: -16%; IL1B secr inh: -28; DT40 TDP1 no CPT: 26µM*; HT1080-NT tox: -6%
